{"source": "the supplement of paper PMC4466140", "test_in_all_cases": "SPOT peptide array binding signal intensity (averaged, normalized) (arbitrary units (background-subtracted, floor 0; scale differs between SH3 domains)); higher = stronger binding of the SH3 domain to the peptide", "key": {"AgAbp1": {"target": "AgAbp1", "outline": "(§1)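 Binding signal refers to normalized, background-subtracted spot intensity averaged over replicates, expressed in arbitrary units that differ between domains. GST-fused SH3 domains from four yeast species were incubated at 10 μg/ml overnight at 4°C on cellulose membranes of synthetic 15-mer peptides with cysteines replaced by serines. Bound protein was detected with anti-GST antibody, an HRP anti-mouse secondary and luminol, and quantified with Genespotter.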"}, "AgBbc1": {"target": "AgBbc1", "outline": "as §1"}, "AgBem1-D1": {"target": "AgBem1-D1", "outline": "as §1"}, "AgBzz1-D1": {"target": "AgBzz1-D1", "outline": "as §1"}, "AgBzz1-D2": {"target": "AgBzz1-D2", "outline": "as §1"}, "AgCyk3": {"target": "AgCyk3", "outline": "as §1"}, "AgFus1": {"target": "AgFus1", "outline": "as §1"}, "AgHof1": {"target": "AgHof1", "outline": "as §1"}, "AgHse1": {"target": "AgHse1", "outline": "as §1"}, "AgLsb1": {"target": "AgLsb1", "outline": "as §1"}, "AgLsb4": {"target": "AgLsb4", "outline": "as §1"}, "AgMyo5": {"target": "AgMyo5", "outline": "as §1"}, "AgNbp2": {"target": "AgNbp2", "outline": "as §1"}, "AgRvs167": {"target": "AgRvs167", "outline": "as §1"}, "AgSho1": {"target": "AgSho1", "outline": "as §1"}, "AgSla1-D1-D2": {"target": "AgSla1-D1-D2", "outline": "as §1"}, "AgSla1-D3": {"target": "AgSla1-D3", "outline": "as §1"}, "CaAbp1-D1": {"target": "CaAbp1-D1", "outline": "as §1"}, "CaAbp1-D2": {"target": "CaAbp1-D2", "outline": "as §1"}, "CaBbc1": {"target": "CaBbc1", "outline": "as §1"}, "CaBem1-D1": {"target": "CaBem1-D1", "outline": "as §1"}, "CaBzz1-D1": {"target": "CaBzz1-D1", "outline": "as §1"}, "CaBzz1-D2": {"target": "CaBzz1-D2", "outline": "as §1"}, "CaCyk3": {"target": "CaCyk3", "outline": "as §1"}, "CaFus1": {"target": "CaFus1", "outline": "as §1"}, "CaHof1": {"target": "CaHof1", "outline": "as §1"}, "CaHse1": {"target": "CaHse1", "outline": "as §1"}, "CaLsb1": {"target": "CaLsb1", "outline": "as §1"}, "CaLsb4": {"target": "CaLsb4", "outline": "as §1"}, "CaMyo5": {"target": "CaMyo5", "outline": "as §1"}, "CaNbp2": {"target": "CaNbp2", "outline": "as §1"}, "CaRvs167": {"target": "CaRvs167", "outline": "as §1"}, "CaRvs167-3": {"target": "CaRvs167-3", "outline": "as §1"}, "CaSho1": {"target": "CaSho1", "outline": "as §1"}, "CaSla1-D1-D2": {"target": "CaSla1-D1-D2", "outline": "as §1"}, "CaSla1-D3": {"target": "CaSla1-D3", "outline": "as §1"}, "ScAbp1": {"target": "ScAbp1", "outline": "as §1"}, "ScBbc1": {"target": "ScBbc1", "outline": "as §1"}, "ScBem1-D1": {"target": "ScBem1-D1", "outline": "as §1"}, "ScBzz1-D1": {"target": "ScBzz1-D1", "outline": "as §1"}, "ScBzz1-D2": {"target": "ScBzz1-D2", "outline": "as §1"}, "ScCyk3": {"target": "ScCyk3", "outline": "as §1"}, "ScFus1": {"target": "ScFus1", "outline": "as §1"}, "ScHof1": {"target": "ScHof1", "outline": "as §1"}, "ScHse1": {"target": "ScHse1", "outline": "as §1"}, "ScLsb1": {"target": "ScLsb1", "outline": "as §1"}, "ScLsb2": {"target": "ScLsb2", "outline": "as §1"}, "ScLsb3": {"target": "ScLsb3", "outline": "as §1"}, "ScLsb4": {"target": "ScLsb4", "outline": "as §1"}, "ScMyo3": {"target": "ScMyo3", "outline": "as §1"}, "ScMyo5": {"target": "ScMyo5", "outline": "as §1"}, "ScNbp2": {"target": "ScNbp2", "outline": "as §1"}, "ScPex13": {"target": "ScPex13", "outline": "as §1"}, "ScRvs167": {"target": "ScRvs167", "outline": "as §1"}, "ScSho1": {"target": "ScSho1", "outline": "as §1"}, "ScSla1-D1-D2": {"target": "ScSla1-D1-D2", "outline": "as §1"}, "ScSla1-D3": {"target": "ScSla1-D3", "outline": "as §1"}, "SpAbp1-D1": {"target": "SpAbp1-D1", "outline": "as §1"}, "SpBbc1": {"target": "SpBbc1", "outline": "as §1"}, "SpBzz1-D1": {"target": "SpBzz1-D1", "outline": "as §1"}}}
{"binder": "TKFRISLGLPVGAIM", "values": [{"measurement": "SPOT peptide array binding signal intensity", "setting": "AgAbp1", "result": 4}, {"measurement": "SPOT peptide array binding signal intensity", "setting": "AgBbc1", "result": 108}, {"measurement": "SPOT peptide array binding signal intensity", "setting": "AgBem1-D1", "result": 429}, {"measurement": "SPOT peptide array binding signal intensity", "setting": "AgBzz1-D1", "result": 100}, {"measurement": "SPOT peptide array binding signal intensity", "setting": "AgBzz1-D2", "result": 109}, {"measurement": "SPOT peptide array binding signal intensity", "setting": "AgCyk3", "result": 66}, {"measurement": "SPOT peptide array binding signal intensity", "setting": "AgFus1", "result": 1490}, {"measurement": "SPOT peptide array binding signal intensity", "setting": "AgHof1", "result": 91.5}, {"measurement": "SPOT peptide array binding signal intensity", "setting": "AgHse1", "result": 911}, {"measurement": "SPOT peptide array binding signal intensity", "setting": "AgLsb1", "result": 28}, {"measurement": "SPOT peptide array binding signal intensity", "setting": "AgLsb4", "result": 513}, {"measurement": "SPOT peptide array binding signal intensity", "setting": "AgMyo5", "result": 3.75}, {"measurement": "SPOT peptide array binding signal intensity", "setting": "AgNbp2", "result": 422}, {"measurement": "SPOT peptide array binding signal intensity", "setting": "AgRvs167", "result": 21.3}, {"measurement": "SPOT peptide array binding signal intensity", "setting": "AgSho1", "result": 548}, {"measurement": "SPOT peptide array binding signal intensity", "setting": "AgSla1-D1-D2", "result": 176}, {"measurement": "SPOT peptide array binding signal intensity", "setting": "AgSla1-D3", "result": 12}, {"measurement": "SPOT peptide array binding signal intensity", "setting": "CaAbp1-D1", "result": 112}, {"measurement": "SPOT peptide array binding signal intensity", "setting": "CaAbp1-D2", "result": 134}, {"measurement": "SPOT peptide array binding signal intensity", "setting": "CaBbc1", "result": 225}, {"measurement": "SPOT peptide array binding signal intensity", "setting": "CaBem1-D1", "result": 199}, {"measurement": "SPOT peptide array binding signal intensity", "setting": "CaBzz1-D1", "result": 592}, {"measurement": "SPOT peptide array binding signal intensity", "setting": "CaBzz1-D2", "result": 334}, {"measurement": "SPOT peptide array binding signal intensity", "setting": "CaCyk3", "result": 162}, {"measurement": "SPOT peptide array binding signal intensity", "setting": "CaFus1", "result": 4760}, {"measurement": "SPOT peptide array binding signal intensity", "setting": "CaHof1", "result": 1.25}, {"measurement": "SPOT peptide array binding signal intensity", "setting": "CaHse1", "result": 193}, {"measurement": "SPOT peptide array binding signal intensity", "setting": "CaLsb1", "result": 31}, {"measurement": "SPOT peptide array binding signal intensity", "setting": "CaLsb4", "result": 280}, {"measurement": "SPOT peptide array binding signal intensity", "setting": "CaMyo5", "result": 69.2}, {"measurement": "SPOT peptide array binding signal intensity", "setting": "CaNbp2", "result": 498}, {"measurement": "SPOT peptide array binding signal intensity", "setting": "CaRvs167", "result": 245}, {"measurement": "SPOT peptide array binding signal intensity", "setting": "CaRvs167-3", "result": 2240}, {"measurement": "SPOT peptide array binding signal intensity", "setting": "CaSho1", "result": 1360}, {"measurement": "SPOT peptide array binding signal intensity", "setting": "CaSla1-D1-D2", "result": 126}, {"measurement": "SPOT peptide array binding signal intensity", "setting": "CaSla1-D3", "result": 602}, {"measurement": "SPOT peptide array binding signal intensity", "setting": "ScAbp1", "result": 13}, {"measurement": "SPOT peptide array binding signal intensity", "setting": "ScBbc1", "result": 17}, {"measurement": "SPOT peptide array binding signal intensity", "setting": "ScBem1-D1", "result": 66}, {"measurement": "SPOT peptide array binding signal intensity", "setting": "ScBzz1-D1", "result": 95}, {"measurement": "SPOT peptide array binding signal intensity", "setting": "ScBzz1-D2", "result": 392}, {"measurement": "SPOT peptide array binding signal intensity", "setting": "ScCyk3", "result": 292}, {"measurement": "SPOT peptide array binding signal intensity", "setting": "ScFus1", "result": 2830}, {"measurement": "SPOT peptide array binding signal intensity", "setting": "ScHof1", "result": 2.5}, {"measurement": "SPOT peptide array binding signal intensity", "setting": "ScHse1", "result": 1460}, {"measurement": "SPOT peptide array binding signal intensity", "setting": "ScLsb1", "result": 19.8}, {"measurement": "SPOT peptide array binding signal intensity", "setting": "ScLsb2", "result": 30}, {"measurement": "SPOT peptide array binding signal intensity", "setting": "ScLsb3", "result": 329}, {"measurement": "SPOT peptide array binding signal intensity", "setting": "ScLsb4", "result": 72}, {"measurement": "SPOT peptide array binding signal intensity", "setting": "ScMyo3", "result": 4}, {"measurement": "SPOT peptide array binding signal intensity", "setting": "ScMyo5", "result": 12}, {"measurement": "SPOT peptide array binding signal intensity", "setting": "ScNbp2", "result": 702}, {"measurement": "SPOT peptide array binding signal intensity", "setting": "ScPex13", "result": 65.5}, {"measurement": "SPOT peptide array binding signal intensity", "setting": "ScRvs167", "result": 80.7}, {"measurement": "SPOT peptide array binding signal intensity", "setting": "ScSho1", "result": 2880}, {"measurement": "SPOT peptide array binding signal intensity", "setting": "ScSla1-D1-D2", "result": 333}, {"measurement": "SPOT peptide array binding signal intensity", "setting": "ScSla1-D3", "result": 122}, {"measurement": "SPOT peptide array binding signal intensity", "setting": "SpAbp1-D1", "result": 68}, {"measurement": "SPOT peptide array binding signal intensity", "setting": "SpBbc1", "result": 55}, {"measurement": "SPOT peptide array binding signal intensity", "setting": "SpBzz1-D1", "result": 537}]}
